Sampled rows, rich in hits. Any-hit rate of the full collection: about 11%.
NS1 inh: qHTS Assay for Inhibitors of Influenza NS1 Protein Function; 270,000 tested, 0.4% active; Potency, µM (doses to about 46.1 µM); calls by dose curve; also: actives are rising curves; nearly all actives have a fitted effect of over 50% in size
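Growth recovery, yeast-based: influenza A NS1 expressed in S. cerevisiae causes slow growth, and suppressors are detected by OD600. The parent strain without NS1 is used as positive control.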
Sm TGR block: qHTS Assay for the Inhibitors of Schistosoma Mansoni Peroxiredoxins | purified TGR, DTNB reduction, TNB absorbance 405 nm | Potency, µM (titrated, usually from 114 µM), most hits filed as inhibitors | 360,000 tested, 3% active | AID 485364, 2010; also: nearly all actives have a fitted effect of over 60% in size
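First, TGR (20 nM dispensed) and NADPH were mixed with compound. Second, a 15 min room-temperature incubation followed. Third, further NADPH and then DTNB were added to start the reaction. Finally, TNB absorbance was monitored kinetically.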
Pf growth 48h: Primary qHTS for delayed death inhibitors of the malarial parasite plastid, 48 hour incubation; P. falciparum luciferase growth in erythrocytes, 48 h; 310,000 tested, 5.9% active; Potency, µM (titrated, usually from 28.7 µM), most hits filed as inhibitors; AID 504832, 2011
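Luciferase-expressing parasites in RBCs, 2% Hct / 0.1% parasitemia final; RPMI 1640 + 0.5% Albumax; 37 C, 5% CO2, one generation; luminescence read-out, lower signal = inhibition.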
AMA1 RON2 block: qHTS for Inhibitors of AMA1-RON; Towards Development of Antimalarial Drug Lead: Primary Screen. Plasmodium falciparum AMA1 (3D7) - RON2 peptide interaction. AlphaScreen AMA1-biotinylated RON2 peptide binding. Potency, µM (titrated, usually from 58.2 µM), usual class: inhibitors. 360,000 tested, 0.2% active. AID 720542, 2013; also: nearly all actives have a fitted effect of over 45% in size
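AMA1 (3D7) with his tag at 25 nM final met compounds first, then biotinylated RON2 peptide at 25 nM; detection used donor plus acceptor beads, 10 µg/mL apiece, read by AlphaScreen after 30 min at room temperature.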
Pf growth 96h: Primary qHTS for delayed death inhibitors of the malarial parasite plastid, 96 hour incubation; Potency, µM (titrated, usually from 28.7 µM), actives largely listed as inhibitors; P. falciparum luciferase reporter growth, 96 h; 320,000 tested, 6.9% active; AID 504834, 2011
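Two-generation exposure (96 h) targets delayed-death phenotype. Reporter parasites carrying integrated firefly luciferase, in red cells at 2% hematocrit and 0.05% parasitemia final, kept at 37 C, 5% CO2; luminescence loss indicates inhibition.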
Large screens that a line does not name were inactive. Unless noted, calls follow the shape of the dose curve; as a rule, active = well fitted curve in the direction sought with a large enough effect; inconclusive = small, poorly fitted or top-dose-only effect, or another doubt; inactive = no such curve, though single readings can be large; an effect the other way counts as inactive or inconclusive.

CCc1ccc(N2C(=O)C3ON(c4ccccc4)C(c4ccco4)C3C2=O)cc1 (centres undefined)	Sm TGR block inconclusive
Cc1ccc(C(=O)N(CC(=O)NC2CCCCC2)c2ccccc2C)s1	Pf growth 96h inconclusive
CC(CN1CCC(n2nccc2NC(=O)CCCc2ccccc2)CC1)c1ccccc1 (centres undefined)	Pf growth 48h 14.7µM, Pf growth 96h 11.7µM
CCC(C)n1c(SCc2ccc(C(C)(C)C)cc2)nc2ccsc2c1=O (centres undefined)	none (no result: NS1 inh, Pf growth 48h, AMA1 RON2 block, Pf growth 96h)
CCCCCC(=O)Cc1cc(O)cc2c1C(=O)Oc1cc(O)c(C(=O)O)c(CCCCC)c1O2	Sm TGR block 35µM, Pf growth 96h inconclusive
Cc1ccc([C@@H]2[C@@H]3C(=O)N(C)C(=O)[C@@H]3[C@]3(C)C(=O)N(Cc4ccccc4)CC(=O)N23)o1	Sm TGR block 45µM, Pf growth 48h inconclusive, Pf growth 96h inconclusive
CCOc1ccc(NC2C=CS(=O)(=O)C2)cc1 (centres undefined)	Sm TGR block 28µM
COCCCNC(=O)c1cc(C)nn1-c1ccccc1	none
CC(C)(C)NC(=O)Cn1c(SCC(N)=O)nc2ccccc21	none
COc1ccc(N2CCN(Cc3cc4c(cc3Br)OCCO4)CC2)cc1	AMA1 RON2 block 12.6µM, Pf growth 96h inconclusive
CC1=C(C(=O)OCC2CCCO2)C(c2ccccc2OC(C)C)C2=C(CC(c3ccco3)CC2=O)N1 (centres undefined)	NS1 inh inconclusive, Pf growth 48h 3.3µM
O=C(COc1cccc2ccccc12)N1c2ccccc2CCc2ccccc21	Pf growth 48h 10µM, Pf growth 96h inconclusive
CCn1c(=O)c(C(=O)CN2CCN(S(=O)(=O)c3cc(C)ccc3C)CC2)c(N)n(Cc2ccccc2)c1=O	Pf growth 48h inconclusive, Pf growth 96h 13µM
O=C1c2ccccc2C(c2nnnn2-c2ccc3c(c2)OCCO3)N1CCc1c[nH]c2ccccc12 (centres undefined)	none (no result: NS1 inh, Sm TGR block, Pf growth 48h, Pf growth 96h)
COCCNC(=O)c1sc2nc3n(c(=O)c2c1C)CCC3	none (no result: NS1 inh, Pf growth 48h, AMA1 RON2 block, Pf growth 96h)
COC(=O)c1ccc(C2C(C#N)=C(N)Oc3cc(O)ccc32)cc1 (centres undefined)	none
Cc1cccc(NC(=O)NCCn2c(=O)oc3ccc(C)cc32)c1	none (no result: NS1 inh, Pf growth 48h, AMA1 RON2 block, Pf growth 96h)
CC1CCCCN1Cc1c(O)ccc2c(=O)c(-c3ccc(Cl)cc3)coc12 (centres undefined)	Pf growth 48h 10.4µM
COc1ccc(C(=O)c2c(C)c3ccccc3n2CC(O)CNC(C)C)cc1 (centres undefined)	Pf growth 48h 11.7µM, Pf growth 96h inconclusive
COc1cc(NC(=O)c2csc(N)n2)cc(C(=O)Nc2cccc(C(F)(F)F)c2)c1	NS1 inh inconclusive, Pf growth 48h 11.7µM, Pf growth 96h inconclusive
CN1CCN(C(=O)CN2C(=O)NC(C)(c3ccc4ccccc4c3)C2=O)CC1 (centres undefined)	Pf growth 96h inconclusive (no result: NS1 inh)
CC(/C=N/NC(=O)c1ccc(Cn2cc([N+](=O)[O-])cn2)o1)=C\c1ccccc1	Pf growth 96h inconclusive
COc1ccc(-n2cnc3cc(NC(=O)c4ccco4)ccc32)cc1	Pf growth 96h 2.3µM (no result: Pf growth 48h)
FC(F)(F)c1cccc(-n2cc(-c3ccccc3)[nH]c2=S)c1	NS1 inh inconclusive, Pf growth 48h 12µM
CCN(Cc1ccccc1)S(=O)(=O)c1ccc(F)c(C(=O)Nc2ccc(C(C)C)cc2)c1	none (no result: NS1 inh, Pf growth 48h, AMA1 RON2 block, Pf growth 96h)
CNC(=S)N=Nc1c(O)[nH]c2ccccc12	none
O=C(NC(=S)NC1CCCCC1)c1ccccc1	Sm TGR block 1µM, Pf growth 48h inconclusive, Pf growth 96h inconclusive
Nc1c(C(=O)CSc2nncn2-c2ccccc2)c(=O)[nH]c(=O)n1C1CC1	Pf growth 48h inconclusive, Pf growth 96h 12µM (no result: NS1 inh)
CCn1c(=O)c(C(=O)CN2CCN(Cc3ccc4c(c3)OCO4)CC2)c(N)n(Cc2ccccc2)c1=O	Pf growth 48h inconclusive, Pf growth 96h inconclusive (no result: NS1 inh)
Cc1cccc(Cn2c(=O)c3c(nc4n3CCCN4Cc3ccccc3)n(C)c2=O)c1	Pf growth 48h 13µM (no result: Pf growth 96h)
COC(=O)[C@H]1C[C@@]2(O)CN(S(=O)(=O)c3ccc(C)cc3)C[C@@]2(OC(=O)Nc2cccs2)C[C@H]1C(=O)OC	none (no result: NS1 inh, Sm TGR block, Pf growth 48h, Pf growth 96h)
CN=c1scc(-c2cccs2)n1/N=C/c1ccc(O)c(O)c1O	NS1 inh inconclusive, Sm TGR block inconclusive, Pf growth 48h inconclusive, Pf growth 96h inconclusive
Oc1ccc(CN2CCN(Cc3ccccc3)CC2)c2cccnc12	none (no result: Pf growth 96h)
Cn1c(N2CCOCC2)c(/C=N/OC(=O)c2ccc(F)cc2)c2ccccc21	Pf growth 48h 1.3µM, Pf growth 96h 1µM
O=C(NCc1ccc(Cl)cc1)C(=O)NCC1OCCN1S(=O)(=O)c1cccs1 (centres undefined)	none
O=C(CSc1nnc(NC(=O)C2CC2)s1)Nc1cccc(F)c1	Pf growth 96h 2.9µM
Cc1cc2c(c(=O)n1Cc1cccnc1)C(c1cccs1)C(C#N)=C(N)O2 (centres undefined)	Sm TGR block 10µM, Pf growth 96h inconclusive (no result: Pf growth 48h)
COc1ccc(CNC(=O)C(=O)NCC(c2ccco2)S(=O)(=O)c2cccs2)cc1 (centres undefined)	Sm TGR block 17.8µM (no result: NS1 inh, Pf growth 48h, AMA1 RON2 block, Pf growth 96h)
CCOC(=O)C1CCN(S(=O)(=O)c2ccc3c(c2)CC(=O)N3C)CC1	NS1 inh inconclusive, Pf growth 48h 2.08µM
CC(=O)N1CCc2cc(S(=O)(=O)NC(CC(C)C)C(=O)N3CCc4ccccc4C3)ccc21 (centres undefined)	Pf growth 48h inconclusive
Cc1cccc(NC(=O)c2oc3ccc(S(=O)(=O)N(C)C4CCCCC4)cc3c2C)c1C	none (no result: NS1 inh, Pf growth 48h, AMA1 RON2 block, Pf growth 96h)
CCOc1ccccc1N1C(=O)CC(Nc2ccc(N3CCOCC3)cc2)C1=O (centres undefined)	NS1 inh inconclusive, Sm TGR block 18µM, Pf growth 48h inconclusive
CCn1ccnc1CN1CCc2c([nH]c3ccccc23)C1CC(C)C (centres undefined)	Pf growth 48h inconclusive, Pf growth 96h inconclusive
COc1cccc(-c2c(NC(=O)c3ccco3)n(-c3ccc(C)cc3)nc(C)c2=O)c1	Sm TGR block 79µM
COc1ccc(CCn2c(C3CCCCC3)nc3c(c(=O)c4ccccc4n3C)c2=O)cc1OC	Pf growth 48h 3.3µM, Pf growth 96h 4.7µM
O=C(NCC1CCCO1)c1ccc(CNS(=O)(=O)c2cccc(Cl)c2)cc1 (centres undefined)	Pf growth 96h inconclusive
COc1ccc(/C=C2\SC(N)=NC2=O)cc1Br	Pf growth 96h inconclusive
CCN1C(=O)CC(NC2CCN(C(=O)c3ccc(F)cc3)CC2)C1=O (centres undefined)	Pf growth 96h inconclusive
S=c1[nH]nc(-c2ccco2)n1/N=C/C=C/c1ccccc1	none
COc1ccc(C(C)=O)c(Oc2ccc(S(=O)(=O)N3CCOCC3)cn2)c1	Pf growth 48h 8.3µM, Pf growth 96h inconclusive (no result: NS1 inh)
CC(=O)N1CCN(C(=O)CCc2nnc(CCCCc3ccccc3)o2)CC1	Sm TGR block 44.7µM, Pf growth 96h 11.7µM
CC(C)(C)OC(=O)CNC(=O)c1nc[nH]c1C(=O)NCc1ccc(CNC(=O)OC(C)(C)C)cc1	Pf growth 48h inconclusive
COc1cccc(CNC(=O)CCC2CCCN(C(=O)c3ccc(C)nc3)C2)c1 (centres undefined)	Pf growth 96h inconclusive
COCCCNC(=S)N/N=C/c1cccc(OC)c1O	Sm TGR block inconclusive, Pf growth 48h 0.41µM, Pf growth 96h inconclusive
